Bst PK mod = Pyruvate Kinase | Potency, µM | 51,000 compounds, 1.2% hits | purified pyruvate kinase, luminescence ATP production; ribose 5-phosphate activator present at AC10; in the data active means potency below about 11 µM; inconclusive means mostly about 12 µM to 25 µM;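 the screen sought inhibitors and activators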
GBA mod = Glucocerebrosidase. Lysosomal acid glucosylceramidase (Homo sapiens), P04062. AID 360, 2006. Potency, µM. 48,000 compounds, 1.1% hits. purified enzyme, resorufin glucoside fluorescence (screen aimed at inhibitors), 20 min; in the data active means potency below about 15 µM; inconclusive means mostly about 16 µM to 33 µM;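 further: the screen sought inhibitors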
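Wild-type enzyme at 0.2 nM final in 50mM citric acid/KH2PO4, 10mM sodium taurocholate, 0.01% tween-20, pH 5.9, with resorufin beta-D-glucopyranoside at 30 uM final. Compounds titrated, 20 min at RT, red fluorescence read; AC50 from titration.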
ERK AVP block = qHTS Assay for Inhibitors of the ERK Signaling Pathway using a Homogeneous Screening Assay; HEK293-V1b, vasopressin-stimulated pERK AlphaScreen; Potency, µM (series often up to 57.5 µM), most hits filed as inhibitors; 72,000 compounds, 0.99% hits; further: nearly all actives have a fitted effect of over 55% in size
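Overnight-seeded V1b-HEK293 cells in 1% FBS got compound, then vasopressin (25 nM final, 5 min, 37C), then lysis buffer. AlphaScreen detection of phospho-ERK; activity normalized to basal and full-stimulation controls.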
TSHR agonist = qHTS Assay for Agonists of the Thyroid Stimulating Hormone Receptor; HEK293-CNG-TSHR cells (CNG channel as cAMP sensor), membrane potential dye, cAMP; Potency, µM (titrated, usually from 57.1 µM), hits mostly activators; 73,000 compounds, 0.48% hits; active means well fitted activation curve with a large enough effect in the main read-out, with a control signal flat, not every such curve was filed as active; inconclusive means small, poorly fitted or top-dose-only effect, or a change in a side signal; inactive means no such curve, though single readings can be large or run the other way; reference of the percent scale not stated here;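 further: the control signal comes from parental cells without the receptor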
Target sequence (P16473 whole entry, looked up): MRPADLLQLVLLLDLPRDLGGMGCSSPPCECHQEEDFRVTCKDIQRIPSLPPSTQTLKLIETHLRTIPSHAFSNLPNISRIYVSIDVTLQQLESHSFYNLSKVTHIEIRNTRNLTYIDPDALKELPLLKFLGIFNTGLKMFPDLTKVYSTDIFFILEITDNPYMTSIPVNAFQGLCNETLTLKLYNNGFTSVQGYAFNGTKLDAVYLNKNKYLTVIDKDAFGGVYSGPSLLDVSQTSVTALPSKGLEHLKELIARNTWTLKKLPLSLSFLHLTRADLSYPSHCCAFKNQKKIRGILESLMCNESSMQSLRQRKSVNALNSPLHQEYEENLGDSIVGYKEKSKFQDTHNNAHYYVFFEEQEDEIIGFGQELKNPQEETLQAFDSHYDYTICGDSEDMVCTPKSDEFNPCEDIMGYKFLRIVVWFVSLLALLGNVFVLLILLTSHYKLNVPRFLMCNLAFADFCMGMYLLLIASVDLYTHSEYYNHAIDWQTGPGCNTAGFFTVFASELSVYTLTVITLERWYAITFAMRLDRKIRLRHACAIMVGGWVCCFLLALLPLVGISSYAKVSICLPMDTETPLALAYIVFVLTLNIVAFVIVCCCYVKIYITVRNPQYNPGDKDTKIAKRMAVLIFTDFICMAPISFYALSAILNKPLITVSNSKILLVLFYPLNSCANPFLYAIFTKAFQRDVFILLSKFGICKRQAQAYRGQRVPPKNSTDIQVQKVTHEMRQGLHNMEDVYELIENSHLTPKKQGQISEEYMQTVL
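HEK 293 cells stably expressing TSHR and a modified CNG channel, with CNG-only parental cells as counterscreen, were preloaded 60 min at room temperature with membrane potential dye containing 100 uM RO 20-1724. Compound exposure was 30 min, and depolarization was read as fluorescence at 590 nm.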
Luciferase inh = qHTS Assay for Inhibitors of Firefly Luciferase; Luciferin 4-monooxygenase (Photinus pyralis), P08659; purified firefly luciferase, luminescence, 8 min; Potency, µM (series often up to 57.1 µM), actives largely listed as inhibitors; 72,000 compounds, 2.2% hits; AID 411, 2009; further: nearly all actives have a fitted effect of over 40% in size
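Firefly luciferase (PKLight detection mix) with 10 uM ATP in pH 7.2 imidazole buffer (KCl, MgCl2, Tween 20, BSA). Compounds tested across a concentration series (qHTS). Luminescence read after 8 min at ambient temperature.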
HEK293 cAMP cs = qHTS Assay for Agonists of the Thyroid Stimulating Hormone Receptor: Activators of Intracellular cAMP Concentrations in Parental HEK 293; parental HEK293 CNG cAMP sensor, membrane potential fluorescence; Potency, µM (doses to about 57.1 µM), hits mostly activators; 73,000 compounds, 2.5% hits; further: nearly all actives have a fitted effect of over 55% in size
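Parental HEK 293 cells stably expressing a modified CNG channel (no TSHR) report cAMP rise as membrane depolarization. Membrane potential dye with 100 uM RO 20-1724 was loaded for 60 min at room temperature, then compound added for 30 min; fluorescence read at 590 nm.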
Numbers stand for hits; . = inactive; ? = inconclusive; / = no result shown; [ ] = remark or other dose. Sampled rows, rich in hits. Any-hit rate of the full collection: about 6.1%. Unless noted, the call rests on the fitted dose curve; in most records, active means well fitted curve in the direction sought with a large enough effect; inconclusive means small, poorly fitted or top-dose-only effect, or another doubt; inactive means no such curve, though single readings can be large; an effect the other way counts as inactive or inconclusive.

SMILES | Bst PK mod | GBA mod | ERK AVP block | TSHR agonist | Luciferase inh | HEK293 cAMP cs
O=C1OCCC1Sc1nnc(-c2ccc(Br)cc2)o1 (stereo not given) | / | . | ? | . | 16µM | .
Cc1nc2cnc(OCc3ccccc3)nc2n(C)c1=O | / | / | . | . | .[11.4 µM] | .
COc1ccccc1CNc1ccnc(-c2ccc(C(=O)N(C)C)cc2)n1 | / | / | . | / | .[2.29 µM] | .
Cc1c(/C(O)=C2/C(=O)C(=O)N(CCN3CCOCC3)C2c2cccs2)cnn1-c1ccccc1 (stereo not given) | / | . | . | . | 12.6µM | .
O=C(Nc1ccccn1)c1cccnc1 | . | . | . | . | . | .
CC(C)(C)N1C(=O)[C@H]2[C@H]3[C@H](O)[C@H](O)C/C(=N/OCc4ccccc4)[C@@H]3CC[C@@H]2C1=O | / | / | .[11.5 µM] | .[11.4 µM] | .[11.4 µM] | .[11.4 µM]
CCOC(=O)OCC1OC(C#Cc2ccc(F)cc2F)C=CC1OC(=O)OCC (stereo not given) | / | / | .[11.5 µM] | .[11.4 µM] | / | .[11.4 µM]
C[C@]1(C(=O)NCc2cc(F)cc(C(F)(F)F)c2)C=C[C@@H](Cc2ccccc2)N1C(=O)c1ccccc1 | / | / | . | ? | / | 16µM
CCC1CCCCN1C(=O)Cn1c(C(=O)OC)cc2ccsc21 (stereo not given) | . | / | . | ? | . | 25µM
O=C(COc1ccc(S(=O)(=O)NC2CCCCC2)cc1Cl)NCC1CCCO1 (stereo not given) | . | 14 | . | . | . | .
Nc1ncnc2c1ncn2[C@@H]1O[C@@H](C(=O)NC2CC2)[C@H](O)[C@@H]1O | / | / | ? | ? | . | 0.251µM
Cc1cc(NC(=O)c2ccc(NC(=O)C(C)Oc3ccccc3)cc2)no1 (stereo not given) | . | 1.9 | . | . | . | .
CCC(=O)Nc1ccc(C(=O)Nc2cccnc2)cc1 | . | 6.6 | ? | . | . | .
Cc1cc(C(=O)NCCCn2ccnc2)sc1-c1ccccc1 | . | 10.6 | . | . | . | .
O=C(C1CC1)N1CCN=C1SCc1cccc(F)c1 | / | / | . | . | . | .
CCn1c(SCc2ccc(C#N)cc2)nnc1-c1ccc(S(=O)(=O)N2CCCCC2)cc1 | . | . | 25µM | . | . | .
CN1/C(=C\C(=O)c2cccs2)Sc2ccccc21 | 6.56 | . | . | ? | 6.31µM | ?
Cc1sc2ncnc(NCc3ccco3)c2c1C | / | / | ? | ? | . | ?
O=C(c1nn(Cc2ccccc2)c(=O)c2ccccc12)N1CCN(c2ccccn2)CC1 | . | / | . | ? | . | 4µM
COc1cc2c(cc1OC)-c1cc(=Nc3c(C)cc(C)cc3C)n(C)c(=O)n1CC2 | / | / | 6.3µM | ? | . | ?
CCN1CCc2nc(NC(=O)Cc3ccc4c(c3)OCCO4)sc2C1 | . | . | . | . | . | .
O[C@H]([C@H](O)[C@@H](O)c1nc2ccccc2[nH]1)[C@@H](O)c1nc2ccccc2[nH]1 | / | / | .[11.5 µM] | .[11.4 µM] | .[11.4 µM] | .[11.4 µM]
O=C(C1CCN(S(=O)(=O)c2cccc3cccnc23)CC1)N1CC=C(c2ccccc2)CC1 | / | / | 25µM | ? | . | ?
CN(CCC(=O)O)S(=O)(=O)c1ccccc1 | / | / | .[11.5 µM] | .[11.4 µM] | .[11.4 µM] | .[11.4 µM]
COc1ccc(OC)c2[nH]c(=O)c(CCNS(=O)(=O)c3ccc(C)cc3)cc12 | 2.3 | . | . | . | . | .
Cc1noc(C)c1C(=O)N1CCC2(CC1)CCN(C(c1ccccc1)c1ccccc1)CC2 | / | / | . | 31.6µM | .[11.4 µM] | .
Cc1nc2ccccc2c(=O)n1/N=C/c1cn(-c2ccccc2)nc1-c1cccs1 | / | . | ? | . | 3.2µM | .
O=C(Nc1ccccc1)N1CCCC2(CCN(C(=O)c3cnccn3)CC2)C1 | / | / | . | . | .[11.4 µM] | .
CC(=O)c1c(C(C)=O)c(C)n(NC(=O)c2ccccc2O)c1C | . | . | . | . | . | .

From PubChem
